# Entries with a potency or affinity are not part of this list.
# Key:
# Staphylococcus aureus = details: Concentration 32 ug.mL-1;; ASSAY_TEST Inhibition of Bacterial Growth; detection method Absorption (OD600); MEDIA CAMHB; plate type 384well; NBS; CORNING #3640; time 18 hr
# Escherichia coli = details: Concentration 32 ug.mL-1;; ASSAY_TEST Inhibition of Bacterial Growth; detection method Absorption (OD600); MEDIA CAMHB; plate type 384well; NBS; CORNING #3640; time 18 hr
Structure (SMILES),Inhibition (Staphylococcus aureus) [%],Inhibition (Escherichia coli) [%]
O=C(Cn1nc2c(Oc3ccccc3)nccn2c1=O)Nc1ccc(F)cc1Cl,2.27,-4.59
CCc1nnc2c(=O)n(CC(=O)Nc3ccc(Br)cc3F)c3ccccc3n12,-3.08,3.54
COc1cc(NC(=O)C(C)Sc2nnc3c(=O)n(-c4ccc(C)c(C)c4)ccn23)cc(OC)c1 (stereo unspecified),-0.67,-10.24
Cc1oc(-c2ccc(OC(C)C)cc2)nc1CSc1nc2ccccc2n2c(C(C)C)nnc12,-4.43,-16.17
O=C(Cn1nc2c(N3CCOCC3)nccn2c1=O)Nc1ccc2c(c1)OCO2,15.61,0.24
O=C(Cn1nc2ccc(SCc3ccc(Cl)cc3)nn2c1=O)Nc1ccc2c(c1)CCC2,2.54,-5.73
CCOc1ccc(C(=O)Cn2nc3n(CCC(C)C)c(=O)c4sccc4n3c2=O)cc1,6.67,3.25
CCN(C(=O)Cn1nc2nc(Nc3ccc(F)cc3)ccn2c1=O)c1ccccc1,12.68,-3.17
Cc1ccc(Cl)cc1NC(=O)Cn1nc2c3c4c(sc3ncn2c1=O)CCCCC4,5.6,-1.7
Cc1cc2nn(CC(=O)Nc3cccc(C)c3C)c(=O)n2c(Nc2ccc(F)c(C)c2)n1,2.54,-7.8
Cc1cccc(NC(=O)CSc2nnc3c4cc(-c5ccccc5)nn4ccn23)c1C,-15.85,-6.36
Cc1cc(C)cc(N(Cc2ccc(Cl)cc2)S(=O)(=O)c2cccn3c(C)nnc23)c1,9.89,-11.68
CCc1nnc2ccc(S(=O)(=O)N(Cc3ccc(F)cc3)c3ccc(OC)cc3)cn12,6.39,-3.2
O=C(Cn1nc2c(N3CCOCC3)nccn2c1=O)NCc1ccccc1Cl,17.61,4.36
Cc1ccc(C)c(NC(=O)Cn2nc3ccc(-c4ccc(C)c(C)c4)nn3c2=O)c1,-1.85,-17.07
CCCCOc1ccc(-c2cc3c4nnc(SCC(=O)NCc5ccc(OC)cc5)n4ccn3n2)cc1,-2.43,-7.34
CCCCn1c(=O)c2sccc2n2c(=O)n(CC(=O)c3ccc(OC)cc3)nc12,3.9,0.74

Structure (SMILES),Inhibition (Staphylococcus aureus) [%],Inhibition (Escherichia coli) [%]
O=C(Cn1nc2c3sc(N4CCCC4)nc3ncn2c1=O)Nc1cccc(Br)c1,14.01,2.84
COc1ccc(-c2cc3c4nnc(CCC(=O)N5CCN(c6ccccc6F)CC5)n4ccn3n2)cc1,13.19,1.66
CCCCOc1ccc(-c2cc3c4nnc(SCC(=O)Nc5cccc(C)c5C)n4ccn3n2)cc1,-5.45,-19.34
CCC(Sc1nnc2c(=O)n(-c3cccc(OC)c3)ccn12)C(=O)Nc1cc(OC)cc(OC)c1 (stereo unspecified),13.02,-6.26
CCc1ccc(NC(=O)Cn2nc3ccc(SC4CCCCC4)nn3c2=O)cc1,16.16,2.08
CCc1nnc2c(SCC(=O)Nc3c(C)cc(C)cc3C)nc3ccccc3n12,7.54,3.61
CC(C)c1nnc2c(SCC(=O)Nc3ccc(C#N)cc3)nc3ccccc3n12,2.21,1.03
O=c1c2nnc(SCc3ccc(F)cc3)n2ccn1-c1ccc(Br)cc1,3.87,-5.68
CCCNC(=O)Cn1nc2n(Cc3cccs3)c(=O)c3sccc3n2c1=O,6.83,-4.01
Cc1nnc2c(=O)n(CC(=O)Nc3cccc(F)c3)c3ccccc3n12,14.13,2.22
COc1ccc(CN(c2ccc(F)c(F)c2)S(=O)(=O)c2ccc3nncn3c2)cc1,-0.97,-4.01
Cc1nnc2ccc(S(=O)(=O)N(Cc3cccc(F)c3)c3ccc4c(c3)OCO4)cn12,-10.23,-15.4
Cc1ccc(C)c(CSc2nnc3c(=O)n(-c4ccc(Br)cc4)ccn23)c1,3.9,-0.75
CCc1ccc(NC(=O)Cn2nc3cc(C)nc(Nc4ccc(C)c(F)c4)n3c2=O)cc1,-14.67,-1.11
Cc1c(Cl)cccc1-n1ccn2c(=O)n(Cc3c(F)cccc3Cl)nc2c1=O,-0.05,-8.85
COc1ccc(CNC(=O)Cn2nc3c4cc(-c5ccc(Cl)cc5)nn4ccn3c2=O)cc1,6.34,4.2

# Reference: ChEMBL document CHEMBL4513146, “CO-ADD screening of Karazin Kharkiv National University (Ukraine) compounds”
